High-throughput results from PubChem.
The list is not random: actives were taken first. Their share in the collection is about 19%.
MCF10A rereplic – inducers of DNA re-replication in MCF 10A breast cells | MCF 10A DNA re-replication, Hoechst nuclear intensity, 48 h | 350,000 compounds, 2.9% hits | Potency, µM (titrated, usually from 46.1 µM), inactives show at the highest dose activity, positive = re-replication, actives largely listed as activators; further: potency means the concentration at half of the fitted maximal effect; % of control where 0% means no effect; nearly all actives have a fitted effect of over 50% in size
BCR signal inh – chronic active BCR signaling inhibition | ABC-DLBCL IkBa-CBG/CBR reporter, luminescence ratio, 4 h | Potency, µM (series often up to 46.1 µM), for the others: at the top dose activity change, negative = inhibition, actives largely listed as inhibitors | 340,000 compounds, 0.05% hits | AID 493014; active means well fitted inhibition curve with a large enough effect in the signal ratio, with a control signal flat, not every such curve was filed as active; inconclusive means small, poorly fitted or top-dose-only effect, or effect the other way, or a change in a side signal; the % refers to the signal ratio;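 further: potency means the concentration at half of the fitted maximal effect; plate controls were basal doxycycline-induced cells for no effect and cells given 10 µM MG132 for full effect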
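TMD8 human ABC-DLBCL cells with doxycycline-inducible IκBα–green luciferase fusion and unfused red luciferase, in 0.5% FBS medium; compounds up to 46 uM, 4 h at 37C. Green/red luminescence ratio, filter-overlap corrected, fitted to concentration-response curves.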
TDP1 cell noCPT – qHTS for Inhibitors of human tyrosyl-DNA phosphodiesterase 1 (TDP1): qHTS in cells in absence of CPT; DT40 Tdp1-/- hTDP1 cells, no CPT, ATP luminescence, 48 h; Potency, µM (highest dose often 46.2 µM), inactives show at the highest dose activity change, negative = growth inhibition, hits mostly inhibitors; 420,000 compounds, 15% hits; further: potency means the concentration at half of the fitted maximal effect; on the % scale 0 is the no-effect control and ±100 the full control effect; nearly all actives have a fitted effect of over 55% in size
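DT40 Tdp1-/-;hTDP1 cells, no CPT (DMSO vehicle only), 400 cells/well; compounds pin-transferred; ≥48 hr, 37 °C; CellTiter-Glo 30 min RT dark, luminescence read.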
DT40 TDP1 CPT – DT40-hTDP1 cell growth loss with CPT; chicken DT40 Tdp1-/-;hTDP1 cells + 20 nM CPT, ATP luminescence, 48 h; Potency, µM (highest dose often 46.2 µM), for the others: at the highest dose activity change, negative = growth inhibition, actives largely listed as inhibitors; 420,000 compounds, 12% hits; AID 686979; further: potency means the concentration at half of the fitted maximal effect; on the % scale 0 is the no-effect control and ±100 the full control effect; nearly all actives have a fitted effect of over 55% in size
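Cell growth measured by CellTiter-Glo luminescence after a minimum 48 h, 37 C compound exposure with 20 nM CPT in Tdp1-knockout DT40 cells stably expressing hTDP1, seeded 400/well; qHTS titration format.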
IL1B secr inh – blocks inflammasome-driven IL-1 beta release; AID 743279; activity change, % at 57.5 µM; 360,000 compounds, 4.7% hits; THP-1 LPS/ATP IL-1B secretion, AlphaLISA, 16 h; stronger effect = lower value; in the data active means activity change below about -50%; inconclusive means mostly about -30% to -49%; further: on the % scale 0 is the no-effect control and ±100 the full control effect
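Secreted IL-1B measured by AlphaLISA bead assay after 16 h compound exposure of THP-1 cells; compounds (final up to 57.5 uM) added 1 h before LPS (250 ng/mL) and ATP (1.25 mM) stimulation; lower signal means less secretion.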
SW480 rerep – induces DNA re-replication in SW480 colon adenocarcinoma cells. SW480 DNA re-replication, Hoechst DNA content imaging, 48 h. Potency, µM (series often up to 46.1 µM), for inactives: at the top dose re-replication activation, most hits filed as activators. 340,000 compounds, 1.8% hits; further: potency means the concentration at half of the fitted maximal effect; % of control where 0% means no effect; nearly all actives have a fitted effect of over 55% in size
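Cells (250 per well) received 23 nL compound or DMSO by pin tool and were kept 48 hr at 37 C, 5% CO2. Nuclei were then stained with Hoechst for 40 min and scanned for DNA content.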
Numbers without * were called inactive; ? = inconclusive; · = no result given; [ ] = remark or other dose. Unless noted, the call rests on the fitted dose curve; in most records, active means well fitted curve in the direction sought with a large enough effect; inconclusive means small, poorly fitted or top-dose-only effect, or another doubt; inactive means no such curve, though single readings can be large; an effect the other way counts as inactive or inconclusive.

SMILES | MCF10A rereplic | BCR signal inh | TDP1 cell noCPT | DT40 TDP1 CPT | IL1B secr inh | SW480 rerep
O=S(=O)(c1ccc(Oc2ccc3c(c2)OCO3)c(S(=O)(=O)N2CCOCC2)c1)N1CCOCC1 | · | · | 11µM* | 0.89µM* | · | ·
C=CCNC(=S)NNC(=O)COc1ccc(Br)cc1 | -3% | ? | -2% | 2% | 0 | -7%
COc1ccc(C2CC(=O)c3cnc(N4CCN(Cc5ccccc5)CC4)nc3C2)cc1 (stereo not given) | 16% | -8% | 23µM* | ? | -10 | 14%
Cc1[nH]nc(N=CC2=C(O)CC(C)(C)CC2=O)c1-c1ccccc1 | 18% | -4% | 16µM* | ? | -1 | -4%
OCC(S)CS (stereo not given) | · | · | 17µM* | ? | · | ·
O=c1cc(-c2ccc(O)cc2)oc2c(O)c(O)c(O)c(O)c12 | 6% | 5% | ? | 23µM* | -3 | 3%
COc1cc(Cl)c(C)cc1NC(=O)Cn1ncc2c([nH]c3ccccc32)c1=O | · | · | 1% | -8% | · | ·
OC1CCN(Cc2nc(Cc3ccccc3Cl)no2)CC1 | 2% | 7% | -8% | -4% | -4 | 3%
CCOC(=O)N1CCN(C(=O)c2c[nH]c3ccc(S(=O)(=O)N(C)c4ccc(OCC)cc4)cc3c2=O)CC1 | 1% | 11% | 20% | -3% | -4 | -2%
CC1(C)CC(=O)N(CC(=O)NCc2ccccc2)c2ccccc2S1(=O)=O | -3% | -7% | -3% | 20% | 0 | 6%
CC(C)CCOc1ccc(C(=O)NN2C(=O)NC3(CCCCC3)C2=O)cc1 | 7% | 5% | ? | ? | 25 | -4%
CN(C)CCNC(=O)C(c1ccccc1)c1ccccc1 | 4% | ? | -23% | -5% | -15 | -18%
C=C(C)CSc1nc2c(c(=O)[nH]c(=O)n2C)n1Cc1ccccc1 | -2% | 0% | ? | ? | 2 | 1%
CCn1c(=O)cc(OCC(=O)N2CCN(c3cccc(C)c3C)CC2)c2ccccc21 | · | · | 7.3µM* | 9.2µM* | · | ·
COc1ccc(C(=O)N2c3ccc(F)cc3CCC2C)cc1OC (stereo not given) | 16% | -4% | ? | ? | -12 | 1%
COc1ccc(OC)c(NC(=O)CN2CCCN(Cc3ccccc3Cl)S2(=O)=O)c1 | · | · | 23µM* | ? | · | ·
Cc1c(N=Cc2cccnc2)c(=O)n(-c2ccccc2)n1C | 2% | -11% | -6% | -5% | 20 | -7%
CCNC(=S)N1CCc2cc(OC)c(OC)cc2C1COc1ccc(F)cc1 (stereo not given) | -3% | -11% | -4% | -2% | -61* | -1%
OCC1(Cc2ccc(Cl)cc2)CCN(CCCc2ccccc2)CC1 | ? | 1% | 23µM* | ? | -77* | 18µM*
O=C1NCC(Nc2ccc(Br)cc2)C(=O)N1 (stereo not given) | -14% | · | -9% | 12% | -2 | -10%
O=S(=O)(c1ccc(Cl)c2ccccc12)N1CCCC1 | 3% | 9% | 0.46µM* | -41% | 1 | -7%[1.84 µM]
CC(C)c1nc2ccccc2c2nnc(SCC(=O)NCc3ccco3)n12 | ? | 4% | ? | 16µM* | 6 | 14%
CCN1C(=O)[C@@H]2[C@@H](c3ccc(-c4ccc(OC)cc4)cc3)N3CCC[C@@]3(C(=O)OC)[C@@H]2C1=O | ? | -8% | 21µM* | ? | -3 | 14%
COc1cc(CN2CCCC(n3cc(C(=O)N4CCCCC4)nn3)C2)cc2c1OCO2 (stereo not given) | · | · | -12% | -5%[9.04 µM] | · | ·
CC(C)OCCCn1c(=O)c2ccccc2n2c(CCC(=O)O)nnc12 | -17% | 4% | 1% | -3% | -11 | 0%
SMILES | MCF10A rereplic | BCR signal inh | TDP1 cell noCPT | DT40 TDP1 CPT | IL1B secr inh | SW480 rerep
COc1cccc2oc3ccc(C#Cc4ccccn4)cc3c(=O)c12 | 6% | ? | ? | 12µM* | -21 | -6%
COc1ccc(Br)cc1CNC(=O)CN1C(=O)c2cccnc2Oc2ccc(C)cc21 | · | · | 12µM* | ? | · | ·
CC1Cc2cc(/C=C3/SC(=S)N(C)C3=O)ccc2O1 (stereo not given) | -2% | ? | ? | -27% | 3 | -6%
Oc1ccc(Cl)cc1CNc1cnc2ccccc2c1 | 26% | 1% | 29µM* | ? | -10 | -7%
CCN(CCCNC(=O)c1cc(Nc2ccccc2OC)nc2ccccc12)c1cccc(C)c1 | · | · | 7.3µM* | 21µM* | · | ·
CCC(=O)Oc1ccc(C(=O)Nc2ccc3c(c2)C(=O)N(C2CCCCC2)C3=O)cc1 | 23µM* | ? | 15µM* | 21µM* | 5 | ?
CC(=O)Nc1ccc(/C(C)=N/Nc2nc(Nc3cccc4ccccc34)nc(N3CCOCC3)n2)cc1 | ? | ? | 21µM* | 21µM* | -28 | ?
CCOC(=O)c1ccc(CN(Cc2ccc(Cl)cc2Cl)S(=O)(=O)c2ccc(F)c(C)c2)cc1 | · | 9% | ? | ? | · | ·
COc1ccc(NC(=S)NC2CCN(Cc3ccccc3)CC2)cc1OC | 0% | 3% | ? | -8% | -10 | 0%
O=C(NC1CCC1)C1CCC(=O)N(Cc2ccc(Cl)cc2)C1 (stereo not given) | · | · | -10% | 3% | 11 | ·
CC(C)Cn1c(N)c(C(=O)COC(=O)/C=C/c2ccccc2)c(=O)n(C)c1=O | -4% | 5% | ? | 15µM* | -19 | -4%
Cc1cc(C)c(C(=O)CC(=O)c2ccccc2Cl)c(O)c1 | ? | ? | 10µM* | 16µM* | -6 | 7%
COc1ccc(C#Cc2cccc(-c3nc(C(=O)N4CCN(C)CC4)cc4c3[C@H](CCO)N(S(=O)C(C)(C)C)C4)c2)cc1OC (stereo not given in full) | · | · | -21% | -29% | -19 | ·
COc1cc2c(cc1OC)C(c1cccc([N+](=O)[O-])c1)N(C(=O)c1ccc(F)cc1)CC2 (stereo not given) | 3% | -3% | 13µM* | 18µM* | ? | 2%
Clc1ccc(N2CCN(c3ccnc(Cl)n3)CC2)cc1 | 2% | · | ? | -19% | -18 | -10%
